# Screening data (PubChem)
# Shown are actives, neighbours in structure and some others; about 9.5% of the full set was active somewhere.
# NPSR antagonist = qHTS Assay for Antagonists of the Neuropeptide S Receptor: cAMP Signal Transduction; CHO-NPSR cells, cAMP TR-FRET, antagonist mode; Potency, µM (titrated, usually from 38.3 µM), for inactives: at the top dose activity change, negative = inhibition, actives largely listed as inhibitors; AID 1461, 2008; 220,000 tested, 1% active; Q6W5P4; further: nearly all actives have a fitted effect of over 50% in size
# Tau FP inhib = qHTS for Inhibitors of Tau Fibril Formation, Fluorescence Polarization; 280,000 tested, 0.39% active; K18 P301L tau heparin fibrillization, Alexa594 FP, 6 h; Potency, µM (titrated, usually from 57.7 µM), without a hit: at the highest dose activity, negative = inhibition, most hits filed as inhibitors; Microtubule-associated protein tau (Homo sapiens), P10636; AID 1468, 2008; further: nearly all actives have a fitted effect of over 55% in size
# Target sequence (P10636 561-689 P618L limits assumed): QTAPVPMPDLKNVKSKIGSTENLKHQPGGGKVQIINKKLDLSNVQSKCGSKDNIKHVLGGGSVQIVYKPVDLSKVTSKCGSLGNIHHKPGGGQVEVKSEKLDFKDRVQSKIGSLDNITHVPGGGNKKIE
#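 Heparin (20 uM) drove fibril formation of recombinant tau K18 P301L, 15 uM unlabeled with 0.24 uM Alexa 594 label, for 6 hr at 37 C in 100 mM sodium acetate pH 7. Fluorescence polarization (555/632 nm) read 1 hr after 30 uM ThT.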
# HPGD inh = qHTS Assay for Inhibitors of HPGD (15-Hydroxyprostaglandin Dehydrogenase); 15-hydroxyprostaglandin dehydrogenase [NAD(+)] (Homo sapiens), P15428; purified HPGD, NADH fluorescence kinetic, PGE2 substrate; Potency, µM, without a hit: top-dose activity change, negative = inhibition, most hits filed as inhibitors; 150,000 tested, 4.3% active; AID 894, 2007; active means well fitted inhibition curve with a large enough effect, not every such curve was filed as active; inconclusive means small, poorly fitted or top-dose-only effect, or another doubt; inactive means no such curve, though single readings can be large or run the other way
#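 NADH formation kinetics: reaction with 30 uM PGE2 and 1 mM NAD+ (final), 20 nM enzyme, Tris-HCl pH 8 with Tween 20, after 15 min compound preincubation at room temperature. Fluorescence change, last versus first of five reads.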
# Tau ThT inhib = qHTS for Inhibitors of Tau Fibril Formation, Thioflavin T Binding. 270,000 tested, 2.1% active. Potency, µM (doses to about 57.4 µM), for inactives: at the top dose activity, negative = inhibition, actives largely listed as inhibitors. recombinant tau K18 P301L, heparin-induced fibrillization, ThT fluorescence. Microtubule-associated protein tau (Homo sapiens), P10636; further: nearly all actives have a fitted effect of over 55% in size
#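 K18 P301L tau (15 uM + 0.24 uM Alexa 594-tagged), heparin 20 uM, NaOAc pH 7, 6 h 37 C; ThT 30 uM, 1 h RT, ex 450/em 510 nm.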
# Tau fluor counter = Counterscreen qHTS for Inhibitors of Tau Fibril Formation, Fluorescence Polarization | tau K18 P301L (four-repeat tau fragment) Alexa594 fluorescence, heparin fibrillization | Potency, µM (top dose mostly 57.7 µM), without a hit: at the highest dose activity change, negative = decrease | 280,000 tested, 0.93% active | AID 1463, 2008; further: nearly all actives have a fitted effect of over 55% in size
#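 Human K18 P301L tau (15 uM unlabeled plus 0.24 uM Alexa 594-labeled, final) in 100 mM sodium acetate pH 7 was mixed with compound and 20 uM heparin and incubated 6 hr at 37 C.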
# ALDH1A1 inh = qHTS Assay for Inhibitors of Aldehyde Dehydrogenase 1 (ALDH1A1). Aldehyde dehydrogenase 1A1 (Homo sapiens), P00352. 220,000 tested, 7.3% active. Purified ALDH1A1, NADH fluorescence, propionaldehyde substrate. Potency, µM (doses to about 75.3 µM), inactives show at the top dose activity, negative = inhibition, usual class: inhibitors. AID 1030, 2008; active means well fitted inhibition curve with a large enough effect, not every such curve was filed as active; inconclusive means small, poorly fitted or top-dose-only effect, or another doubt; inactive means no such curve, though single readings can be large or run the other way;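 further: plate controls were no enzyme wells and a reference inhibitor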
# Target sequence (P00352 whole entry, looked up): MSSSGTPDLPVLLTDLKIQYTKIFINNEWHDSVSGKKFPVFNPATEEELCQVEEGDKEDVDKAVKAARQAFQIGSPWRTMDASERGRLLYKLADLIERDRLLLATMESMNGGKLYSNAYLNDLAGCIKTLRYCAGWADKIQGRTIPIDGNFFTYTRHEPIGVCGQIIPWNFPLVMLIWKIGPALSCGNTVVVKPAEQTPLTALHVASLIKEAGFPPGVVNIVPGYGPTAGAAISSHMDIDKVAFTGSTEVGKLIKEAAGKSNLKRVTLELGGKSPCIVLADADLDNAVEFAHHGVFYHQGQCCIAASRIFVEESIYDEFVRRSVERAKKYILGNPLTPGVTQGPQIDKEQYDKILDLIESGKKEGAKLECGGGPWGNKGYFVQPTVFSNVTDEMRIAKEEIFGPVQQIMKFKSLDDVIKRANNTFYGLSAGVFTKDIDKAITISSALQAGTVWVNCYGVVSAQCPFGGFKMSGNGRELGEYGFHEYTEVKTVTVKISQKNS
# Active calls of the source: *; ? = inconclusive; · = no result shown; [ ] = another dose, or the depositor's remark. Unless noted, the call rests on the fitted dose curve; in most records, active means well fitted curve in the direction sought with a large enough effect; inconclusive means small, poorly fitted or top-dose-only effect, or another doubt; inactive means no such curve, though single readings can be large; an effect the other way counts as inactive or inconclusive. Unless noted, on the % scale 0 is the no-effect control and ±100 the full control effect; potency means the concentration at half of the fitted maximal effect.
SMILES,NPSR antagonist,Tau FP inhib,HPGD inh,Tau ThT inhib,Tau fluor counter,ALDH1A1 inh
COCCCNc1nc2nonc2nc1N(C)CC1CCCN1C (stereo unspecified),-4.7%,-1.6%,·,-13.4%,-12.8%,0.5%
COc1cccc(/C=N/n2c(-c3cccs3)n[nH]c2=S)c1,-15.5%[46.1 µM],4.6%,2.24µM*,?,-23.4%,?
O=[N+]([O-])c1ccc(/C=N/Nc2nc(N3CCCC3)nc(N3CCCC3)n2)o1,0.8%[46.1 µM],-5.8%,-23.4%,17.8µM*,-20.7%,?
Cc1ccc(N2CC(NC(=O)c3cccs3)CC2=O)cc1 (stereo unspecified),·,-4.8%,·,3.0%,0.8%,·
CC(=O)Oc1ccc(N2C(=O)CCC2=O)cc1,-4.6%[46.1 µM],1.4%,-9.7%,-4.5%,0.5%,-4.3%
CCOC(=O)Cn1nnnc1CN(CCc1ccccc1)Cc1cc2cc(CC)ccc2[nH]c1=O,?,5.1%,-5.2%,-17.8%,-24.3%,?
Cn1c(SCc2nnc(-c3ccccc3Br)o2)nc2sc3c(c2c1=O)CCC3,?,5.7%,8.91µM*,-11.2%,-2.4%,-11.1%
Cc1nc(-c2ccc(O)c(O)c2)cs1,-17.2%[46.1 µM],0.2%,22.4µM*,?,-28.3%,?
COCCCN1CN(Cc2ccccc2)CNC1=S,3.9%[46.1 µM],-1.6%,-7.2%,3.6%,3.8%,8.91µM*
O=[N+]([O-])c1ccc(O)c(/C=N/n2c(CO)nc3ccccc32)c1,9.2%,7.1%,·,?,-8.5%,3.16µM*
COc1ccc(N2CCCn3c2nc2c3c(=O)n(Cc3ccc(F)cc3)c(=O)n2C)c(OC)c1,-18.7%[46.1 µM],5.1%,-16.7%,-1.4%,-9.3%,?
c1ccn2c(CNc3ncnc4sccc34)nnc2c1,10.5%[46.1 µM],-5.3%,-4.3%,-10.7%,-2.4%,8.0%
COc1ccc(N/C=C/C(=O)c2ccc(Oc3ncccn3)cc2)cc1,-10.4%[46.1 µM],-4.7%,-9.8%,?,-18.0%,4.2%
O=c1c2ccccc2nc(SCc2nnc(-c3ccccc3Br)o2)n1-c1ccccc1,-27.1%[46.1 µM],2.9%,-6.2%,-9.3%,-15.3%,1.9%
CCC(c1nnnn1Cc1ccco1)N(Cc1ccccc1OC)Cc1cc2cc(C)ccc2[nH]c1=O (stereo unspecified),?,-11.9%,-14.5%,?,-21.2%,?
CCc1cccc(CC)c1NC(=S)NCCc1ccc(O)c(O)c1,-8.4%,-3.0%,·,?,-26.0%,22.4µM*
O=C(N/N=C/c1c[nH]c2ccccc12)c1cc(-c2ccc(-c3ccccc3)cc2)n[nH]1,?,5.1%,?,?,12.6µM*[quencher],4.1%
COc1ccccc1CNc1ccc(N2CCCCC2)cc1,-10.4%[46.1 µM],?,-18.3%,22.4µM*,?,?
CC(=O)c1ccc(NC(=O)c2ccc(S(=O)(=O)N3CCCC3)cc2)cc1,-11.9%[46.1 µM],-5.9%,-14.2%,0.2%,-13.5%,?
CCOc1ccc(S(=O)(=O)Nc2cccc(OC)c2)c2cccnc12,·,?,·,-5.6%,-18.4%,·
Cc1csc2nc(CNC(=O)C3CCCCC3)cn12,3.7%[46.1 µM],-2.9%,15.8µM*,1.9%,3.4%,2.5%
COc1ccc(C(CC(=O)NCc2ccccc2)Sc2n[nH]c(-c3ccccc3)n2)cc1 (stereo unspecified),8.1%,-13.5%,7.94µM*,5.8%,-11.0%,9.5%
COc1ccc(NC(=O)Cn2c(SCc3c(F)cccc3Cl)nc3ccncc32)cc1OC,·,-7.5%,·,8.8%,-18.3%,·
Cc1ccc(CN2C(=O)C3CCCN3c3ccc(C#N)cc32)cc1 (stereo unspecified),-6.2%[46.1 µM],-2.1%,?,-10.0%,-15.1%,?
COc1ccc(SN=C2C(C)=CC(=O)C=C2C)cc1,-13.8%,?,·,2.82µM*,?,2.5%
SMILES,NPSR antagonist,Tau FP inhib,HPGD inh,Tau ThT inhib,Tau fluor counter,ALDH1A1 inh
Cc1ccc(-c2nnc(Nc3cccc(O)c3)c3ccccc23)cc1S(=O)(=O)N1CCCCC1,·,?,·,-13.3%,8.91µM*[quencher],·
COC(=O)COc1ccc2c(-c3cccc([N+](=O)[O-])c3)cc(=O)oc2c1,1.0%[46.1 µM],-4.5%,-17.3%,-13.1%,-12.3%,?
Oc1ccc2oc3c(c2c1C=NCc1ccncc1)CCCC3,?,?,·,15.8µM*,?,·
Cc1cccc(-c2nc(SCc3cc(=O)c4c(C)cc(C)cc4[nH]3)n[nH]2)c1,·,-18.7%,·,-4.6%,6.0%,·
COc1cc2c(C(=O)N(C)c3cc(Cl)ccc3OC)cn(CC(C)C)c(=O)c2cc1OC,·,-6.2%,·,-9.6%,-12.5%,·
CCOC(=O)c1cccc(NC(=O)c2ccc3nc(CCc4ccccc4)oc3c2)c1,·,-10.5%,·,?,-17.3%,·
Cc1ccc(S(=O)(=O)Cn2nnnc2CN2CCCC3(CCCCC3)C2)cc1,?,-4.2%,-13.1%,-7.8%,-13.0%,15.8µM*
Cn1c(C(=O)OCC(=O)NCC2CCCO2)cc2sccc21 (stereo unspecified),-0.3%[46.1 µM],-1.8%,15.8µM*,2.7%,10.0%,-23.0%
CCCCN(CCCC)C1=C(C(=O)c2ccccc2)N(C)S(=O)(=O)c2ccccc21,·,-6.3%,·,-2.8%,-3.9%,·
O=C(Nc1ccc(Cc2ccncc2)cc1)c1ccc(S(=O)(=O)N2CCCC2)cc1,3.1%,2.1%,·,1.9%,-13.0%,14.1µM*
COc1ccc(-n2c(Cc3cccn3C)nnc2SCC(=O)Nc2cccc(F)c2)cc1,-2.2%,5.0%,-16.0%,-2.0%,-7.7%,12.6µM*
N#C/C(=N\Nc1ccccc1)C(=N)N1CCCCCC1,24.8%,14.2%,·,?,-12.3%,·
Cc1ccc(-n2nc(CO)c(C(=O)NC(C)CCCc3ccccc3)n2)cc1 (stereo unspecified),·,-13.6%,·,-0.3%,0.5%,·
CC1CCC2(CC1)NC(=O)N(CC(=O)Nc1ccccc1-c1ccccc1)C2=O (stereo unspecified),-10.6%,-2.8%,·,-5.7%,-0.4%,12.1%
Cc1cc([N+](=O)[O-])cnc1NC(C)c1ccccc1 (stereo unspecified),-24.0%[46.1 µM],-8.3%,-16.2%,0.2%,-10.4%,22.4µM*
Cc1c(C(=O)N2CCCC2)oc2c1-c1[nH]ncc1CC2,23.4%,-7.7%,-7.8%,?,-21.2%,-14.8%
N#C/C(=N\Nc1ccc(F)cc1)C(=N)N1CCCCC1,-3.8%[46.1 µM],11.0%,-24.6%,-17.9%,-14.5%,28.2µM*
Nc1ncnc2c1ncn2[C@@H]1O[C@H](C(=O)NC2CC2)[C@@H](O)[C@H]1O,·,-0.4%,·,3.1%,2.7%,3.5%
Clc1ccc(/C=N/c2c(-c3ccco3)nc3ccccn23)cc1,-25.5%[46.1 µM],?,?,25.1µM*,25.1µM*[quencher],?
CCCCc1c(O)nc(SCC(=O)NC(C)(C)C)n(-c2ccccc2C)c1=O,-10.1%[46.1 µM],-10.9%,-15.3%,-1.3%,-2.8%,-12.0%
